Results on seven compounds are retold here after PubChem BioAssay (EPA / NIEHS).

Active and inactive are the calls of the source. How the source made its calls: active means hit-call score of the fitted dose curve at least 0.9, where 1 is the maximum; inactive means score below 0.9.

Holding throughout (settings): mRNA level, 48 h; actives raise or lower the signal
Read-out in assay [1]: Fatty acid synthase (Homo sapiens) (UniProt P49327)
Kind of assay: LTEA_HepaRG_FASN: Life Technologies and Expression Analysis (LTEA) Assay for Fatty Acid Synthase (FASN) using HepaRG (AID 2283448). The gist of the method:
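Differentiated human HepaRG cells were exposed for 48 h in serum-free induction medium to eight half-log concentrations up to 100 uM in 0.5% DMSO, in duplicate. FASN mRNA was quantified by TaqMan qRT-PCR, normalized to ACTB/GAPDH/POLR2A, and fitted bidirectionally against DMSO.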

Read-out in assay [2]: Cyclin D2 (CCND2), CCND2 (gene 894)
The experiment in a line: LTEA_HepaRG_CCND2: Life Technologies and Expression Analysis (LTEA) Assay for Cyclin D2 (CCND2) using HepaRG (AID 2283449).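 Further: CCND2 transcript measured by TaqMan qRT-PCR and normalised to three housekeeping genes.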 In outline: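 Chemicals in 0.5% DMSO, eight half-log concentrations from 100 uM top, were applied in duplicate for 48 h to human HepaRG cells in serum-free induction medium. CCND2 mRNA by TaqMan qRT-PCR, normalised to ACTB/GAPDH/POLR2A; bidirectional fit versus DMSO.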

Read-out in assay [3]: Cyclin Dependent Kinase Inhibitor 1A (CDKN1A), CDKN1A (gene 1026)
The experiment in a line: LTEA_HepaRG_CDKN1A: Life Technologies and Expression Analysis (LTEA) Assay for Cyclin Dependent Kinase Inhibitor 1A (CDKN1A) using HepaRG (AID 2283450). In outline:
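Gain or loss of CDKN1A transcript is scored by bidirectional fitting against 0.5% DMSO vehicle. Human HepaRG cultures receive chemicals for 48 h across an 8-point series peaking at 100 uM; expression comes from qRT-PCR.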

Read-out in assay [4]: Cyclin D1 (CCND1), CCND1 (gene 595)
The experiment in a line: LTEA_HepaRG_CCND1: Life Technologies and Expression Analysis (LTEA) Assay for Cyclin D1 (CCND1) using HepaRG (AID 2283451). The gist of the method:
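Expression change is measured by qRT-PCR in HepaRG cells after 48 h treatment across eight concentrations topping at 100 uM, with duplicate wells and DMSO (0.5%) serving as baseline for bidirectional fitting.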

Read-out in assay [5]: catalase (CAT), CAT (gene 847)
The experiment in a line: LTEA_HepaRG_CAT: Life Technologies and Expression Analysis (LTEA) Assay for catalase (CAT) using HepaRG (AID 2283452). In outline: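 HepaRG cells in serum-free induction medium, 0.5% DMSO vehicle, exposed 48 h in duplicate over 8 half-log concentrations from 100 uM. CAT mRNA measured by qRT-PCR, normalized to ACTB, GAPDH, POLR2A; bidirectional fit versus DMSO.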

Read-out in assay [6]: flavin-containing dimethylaniline monooxygenases 3 (FMO3), FMO3 (gene 2328)
Kind of assay: LTEA_HepaRG_FMO3: Life Technologies and Expression Analysis (LTEA) Assay for flavin-containing dimethylaniline monooxygenases 3 (FMO3) using HepaRG (AID 2283453). In outline: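 HepaRG, 48 h exposure, 8-pt half-log series from 100 uM, 0.5% DMSO vehicle, duplicates; FMO3 transcript by Fluidigm TaqMan qRT-PCR, housekeeping-normalized; gain/loss fit vs DMSO.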

Read-out in assay [7]: Cytochrome P450 (CYP1A1), CYP1A1 (gene 1543)
The experiment in a line: LTEA_HepaRG_CYP1A1: Life Technologies and Expression Analysis (LTEA) Assay for Cytochrome P450 (CYP1A1) using HepaRG (AID 2283454). The gist of the method:
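Using HepaRG cultures with 0.5% DMSO as vehicle, eight-concentration exposures (max 100 uM) lasted 48 h. Transcript levels were measured by TaqMan qRT-PCR and normalized to ACTB, GAPDH and POLR2A.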

Read-out in assay [8]: CFLAR gene, CFLAR (gene 8837)
Kind of assay: LTEA_HepaRG_CFLAR: Life Technologies and Expression Analysis (LTEA) Assay for CFLAR gene using HepaRG (AID 2283455). In outline:
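Differentiated HepaRG cells in serum-free induction medium were exposed 48 h in duplicate to eight half-log concentrations up to 100 uM in 0.5% DMSO; mRNA measured by TaqMan qRT-PCR, normalized to ACTB, GAPDH, POLR2A; bidirectional fitting versus DMSO.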

Read-out in assay [9]: growth arrest and DNA damage 45 (GADD45A), GADD45A (gene 1647)
The experiment in a line: LTEA_HepaRG_GADD45A: Life Technologies and Expression Analysis (LTEA) Assay for growth arrest and DNA damage 45 (GADD45A) using HepaRG (AID 2283458). The gist of the method: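 Differentiated HepaRG cells were exposed in duplicate for 48 h in serum-free induction medium to 8-point half-log concentrations up to 100 uM in 0.5% DMSO. GADD45A mRNA was measured by TaqMan qRT-PCR, normalized to ACTB, GAPDH and POLR2A, with bidirectional fitting versus DMSO.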

Read-out in assay [10]: Forkhead box O3 (FOXO3), FOXO3 (gene 2309)
The experiment in a line: LTEA_HepaRG_FOXO3: Life Technologies and Expression Analysis (LTEA) Assay for Forkhead box O3 (FOXO3) using HepaRG (AID 2283459). In outline: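 Differentiated human HepaRG cells, 48 h post-plating, exposed in duplicate for 48 h in serum-free induction medium; 8-point half-log series from 100 uM in 0.5% DMSO. FOXO3 mRNA by TaqMan qRT-PCR, normalized to ACTB/GAPDH/POLR2A; bidirectional fit versus DMSO.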

Read-out in assay [11]: ABC Transporter (ABCB1), ABCB1 (gene 5243)
Kind of assay: LTEA_HepaRG_ABCB1: Life Technologies and Expression Analysis (LTEA) Assay for ABC Transporter (ABCB1) using HepaRG (AID 2283460). The gist of the method:
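HepaRG cells exposed in duplicate for 48 h in serum-free induction medium to eight half-log concentrations up to 100 uM in 0.5% DMSO. ABCB1 mRNA quantified by qRT-PCR, normalised to ACTB, GAPDH and POLR2A; fitted bidirectionally versus DMSO.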

Read-out in assay [12]: growth arrest and DNA damage 45 (GADD45B), GADD45B (gene 4616)
The experiment in a line: LTEA_HepaRG_GADD45B: Life Technologies and Expression Analysis (LTEA) Assay for growth arrest and DNA damage 45 (GADD45B) using HepaRG (AID 2283461). In outline:
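Human HepaRG monolayers receive chemicals for 48 h at eight half-log concentrations, highest 100 uM, in 0.5% DMSO. Expression is measured by TaqMan qRT-PCR and normalized to ACTB, GAPDH and POLR2A.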

Read-out in assay [13]: ABC Transporter (ABCC3), ABCC3 (gene 8714)
Kind of assay: LTEA_HepaRG_ABCC3: Life Technologies and Expression Analysis (LTEA) Assay for ABC Transporter (ABCC3) using HepaRG (AID 2283462). In outline: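 Transcriptional change of ABCC3 in HepaRG after 48 h treatment, determined by qRT-PCR normalized to endogenous controls. Concentrations spanned eight half-log steps to 100 uM in 0.5% DMSO.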

Read-out in assay [14]: ABC Transporter (ABCB11), ABCB11 (gene 8647)
Kind of assay: LTEA_HepaRG_ABCB11: Life Technologies and Expression Analysis (LTEA) Assay for ABC Transporter (ABCB11) using HepaRG (AID 2283463). In outline:
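Differentiated human HepaRG cells in serum-free induction medium, dosed in duplicate for 48 h. Eight-point half-log series from 100 uM in 0.5% DMSO; ABCB11 mRNA by qRT-PCR, normalized to ACTB, GAPDH, POLR2A, fitted bidirectionally versus DMSO.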

Read-out in assay [15]: ABC Transporter (ABCC2), ABCC2 (gene 1244)
Kind of assay: LTEA_HepaRG_ABCC2: Life Technologies and Expression Analysis (LTEA) Assay for ABC Transporter (ABCC2) using HepaRG (AID 2283464). The gist of the method: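 After plating and 48 h culture, HepaRG medium is replaced with serum-free induction medium and chemicals are added (8 concentrations, max 100 uM, 0.5% DMSO) for 48 h. Total RNA then undergoes qRT-PCR for ABCC2 with housekeeping normalization.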

Read-out in assay [16]: Broad substrate specificity ATP-binding cassette transporter ABCG2 (Homo sapiens) (UniProt Q9UNQ0)
The experiment in a line: LTEA_HepaRG_ABCG2: Life Technologies and Expression Analysis (LTEA) Assay for ABC Transporter (ABCG2) using HepaRG (AID 2283465). The gist of the method: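 Differentiated HepaRG cells were exposed for 48 h in serum-free induction medium to 8 half-log concentrations, top 100 uM, in 0.5% DMSO. ABCG2 mRNA was measured by qRT-PCR, normalized to ACTB, GAPDH and POLR2A, with bidirectional fitting versus DMSO.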

Read-out in assay [17]: ATP-citrate lyase (ACLY), ACLY (gene 47)
Kind of assay: LTEA_HepaRG_ACLY: Life Technologies and Expression Analysis (LTEA) Assay for ATP-citrate lyase (ACLY) using HepaRG (AID 2283466). The gist of the method:
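Differentiated HepaRG cells exposed 48 h in serum-free induction medium to eight half-log concentrations up to 100 uM in 0.5% DMSO, duplicates. Transcript measured by Fluidigm TaqMan qRT-PCR, normalized to ACTB, GAPDH, POLR2A; bidirectional fit versus DMSO.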

Read-out in assay [18]: Peroxisomal acyl-coenzyme A oxidase 1 (ACOX1) gene, ACOX1 (gene 51)
Kind of assay: LTEA_HepaRG_ACOX1: Life Technologies and Expression Analysis (LTEA) Assay for Peroxisomal acyl-coenzyme A oxidase 1 (ACOX1) gene using HepaRG (AID 2283467). The gist of the method:
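HepaRG cells, plated 48 h then switched to serum-free induction medium, were exposed in duplicate for 48 h to 8-point half-log concentrations up to 100 uM in 0.5% DMSO. ACOX1 mRNA was measured by qRT-PCR, normalized to ACTB/GAPDH/POLR2A, and fitted bidirectionally versus DMSO.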

Read-out in assay [19]: Forkhead box O1 (FOXO1), FOXO1 (gene 2308)
The experiment in a line: LTEA_HepaRG_FOXO1: Life Technologies and Expression Analysis (LTEA) Assay for Forkhead box O1 (FOXO1) using HepaRG (AID 2283456). In outline: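 Differentiated HepaRG cells, in serum-free induction medium with 0.5% DMSO, exposed 48 h in duplicate to 8-point half-log series from 100 uM. FOXO1 mRNA measured by TaqMan qRT-PCR, normalized to ACTB, GAPDH, POLR2A; bidirectional fit versus DMSO.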

Sequence of Broad substrate specificity ATP-binding cassette transporter ABCG2 (Homo sapiens) (Q9UNQ0 whole entry, looked up): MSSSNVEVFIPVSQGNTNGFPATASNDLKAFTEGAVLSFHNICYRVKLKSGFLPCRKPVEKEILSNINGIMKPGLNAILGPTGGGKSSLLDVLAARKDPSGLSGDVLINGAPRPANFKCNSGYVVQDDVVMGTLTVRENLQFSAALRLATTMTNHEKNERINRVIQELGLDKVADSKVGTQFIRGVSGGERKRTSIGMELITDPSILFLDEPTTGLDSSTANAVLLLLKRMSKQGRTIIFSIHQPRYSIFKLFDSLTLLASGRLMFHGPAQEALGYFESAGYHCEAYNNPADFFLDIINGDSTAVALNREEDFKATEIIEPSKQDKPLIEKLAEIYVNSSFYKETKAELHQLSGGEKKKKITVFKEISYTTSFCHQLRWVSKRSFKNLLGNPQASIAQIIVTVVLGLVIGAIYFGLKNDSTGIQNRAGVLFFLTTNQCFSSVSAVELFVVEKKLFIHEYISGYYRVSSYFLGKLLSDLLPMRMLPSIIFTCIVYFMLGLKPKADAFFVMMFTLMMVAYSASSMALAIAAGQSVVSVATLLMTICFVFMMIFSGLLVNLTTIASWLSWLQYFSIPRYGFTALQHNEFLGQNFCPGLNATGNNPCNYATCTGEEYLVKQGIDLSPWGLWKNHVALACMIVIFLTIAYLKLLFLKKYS
Sequence of Fatty acid synthase (Homo sapiens) (P49327 whole entry, looked up): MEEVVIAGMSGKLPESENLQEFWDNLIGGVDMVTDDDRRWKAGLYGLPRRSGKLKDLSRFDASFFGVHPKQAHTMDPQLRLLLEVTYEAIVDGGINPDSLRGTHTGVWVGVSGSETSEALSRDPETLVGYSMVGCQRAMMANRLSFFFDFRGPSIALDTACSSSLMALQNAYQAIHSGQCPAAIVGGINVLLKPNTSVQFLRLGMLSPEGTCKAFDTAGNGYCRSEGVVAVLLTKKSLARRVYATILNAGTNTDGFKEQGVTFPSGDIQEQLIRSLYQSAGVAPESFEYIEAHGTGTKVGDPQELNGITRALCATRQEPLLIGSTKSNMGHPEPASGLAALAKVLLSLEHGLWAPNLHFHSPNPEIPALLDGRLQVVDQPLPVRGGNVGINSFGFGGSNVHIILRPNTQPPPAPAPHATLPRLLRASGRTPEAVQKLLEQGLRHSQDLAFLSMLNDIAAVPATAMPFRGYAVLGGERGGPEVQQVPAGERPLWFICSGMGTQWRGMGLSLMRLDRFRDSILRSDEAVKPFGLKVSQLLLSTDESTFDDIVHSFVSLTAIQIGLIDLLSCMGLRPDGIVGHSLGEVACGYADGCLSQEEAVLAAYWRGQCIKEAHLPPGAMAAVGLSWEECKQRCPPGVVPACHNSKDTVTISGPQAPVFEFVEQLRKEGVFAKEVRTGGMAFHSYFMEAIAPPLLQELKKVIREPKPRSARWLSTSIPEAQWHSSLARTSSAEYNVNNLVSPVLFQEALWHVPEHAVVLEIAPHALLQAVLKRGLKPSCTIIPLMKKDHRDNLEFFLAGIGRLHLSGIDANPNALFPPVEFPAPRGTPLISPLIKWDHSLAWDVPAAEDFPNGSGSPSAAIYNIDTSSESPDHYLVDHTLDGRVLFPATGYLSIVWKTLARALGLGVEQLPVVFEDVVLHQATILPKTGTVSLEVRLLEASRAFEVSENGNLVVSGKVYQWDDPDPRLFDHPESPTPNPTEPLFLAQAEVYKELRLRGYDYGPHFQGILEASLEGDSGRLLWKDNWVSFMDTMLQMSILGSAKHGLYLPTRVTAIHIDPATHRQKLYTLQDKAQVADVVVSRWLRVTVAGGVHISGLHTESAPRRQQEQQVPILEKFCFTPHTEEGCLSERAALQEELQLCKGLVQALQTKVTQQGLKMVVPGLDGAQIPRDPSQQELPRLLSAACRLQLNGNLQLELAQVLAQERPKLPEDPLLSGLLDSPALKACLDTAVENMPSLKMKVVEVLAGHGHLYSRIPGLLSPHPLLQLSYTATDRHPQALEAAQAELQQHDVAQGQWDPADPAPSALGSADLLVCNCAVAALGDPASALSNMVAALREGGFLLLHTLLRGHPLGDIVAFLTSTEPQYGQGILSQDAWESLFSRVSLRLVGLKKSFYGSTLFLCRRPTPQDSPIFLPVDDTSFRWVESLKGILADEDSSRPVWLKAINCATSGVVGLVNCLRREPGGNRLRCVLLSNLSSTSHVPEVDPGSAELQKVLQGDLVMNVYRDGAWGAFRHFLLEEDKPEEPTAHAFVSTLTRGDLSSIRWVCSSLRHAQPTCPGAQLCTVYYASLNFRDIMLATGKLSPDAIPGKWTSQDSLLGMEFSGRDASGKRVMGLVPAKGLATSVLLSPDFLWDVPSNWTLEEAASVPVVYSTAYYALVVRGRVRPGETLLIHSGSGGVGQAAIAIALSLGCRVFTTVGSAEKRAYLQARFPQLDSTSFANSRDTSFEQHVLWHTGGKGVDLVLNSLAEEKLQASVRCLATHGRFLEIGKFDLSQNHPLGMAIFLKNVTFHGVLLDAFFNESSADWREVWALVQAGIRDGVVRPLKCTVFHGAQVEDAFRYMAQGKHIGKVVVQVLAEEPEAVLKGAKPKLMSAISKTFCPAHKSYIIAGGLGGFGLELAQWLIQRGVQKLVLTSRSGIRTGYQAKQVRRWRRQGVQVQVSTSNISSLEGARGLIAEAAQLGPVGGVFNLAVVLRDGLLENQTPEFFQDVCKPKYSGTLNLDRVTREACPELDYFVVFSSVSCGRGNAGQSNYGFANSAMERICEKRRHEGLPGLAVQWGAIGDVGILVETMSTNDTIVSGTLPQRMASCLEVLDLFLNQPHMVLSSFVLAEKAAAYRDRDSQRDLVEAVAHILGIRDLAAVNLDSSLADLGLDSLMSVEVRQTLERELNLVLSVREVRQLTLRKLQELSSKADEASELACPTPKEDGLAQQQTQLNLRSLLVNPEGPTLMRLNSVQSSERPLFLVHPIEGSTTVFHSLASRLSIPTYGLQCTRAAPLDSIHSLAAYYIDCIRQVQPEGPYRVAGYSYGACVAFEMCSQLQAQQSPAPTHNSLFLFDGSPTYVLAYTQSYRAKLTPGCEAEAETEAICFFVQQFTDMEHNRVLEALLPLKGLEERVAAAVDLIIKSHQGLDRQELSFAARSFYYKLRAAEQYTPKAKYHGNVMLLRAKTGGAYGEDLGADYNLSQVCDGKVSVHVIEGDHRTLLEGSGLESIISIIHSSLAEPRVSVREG

As usually defined, the AC50 is the concentration giving half of the maximal activity seen. As to `Cc1cc2c3c(c1)C(c1ccccc1)=N[C@@H](NC(=O)c1ccncc1)C(=O)N3CC2`, the AC50 in [1] is 50 µM (active); in [3] it was 50 µM (active); in assay [6], 81.8 µM (active); in assay [7], 24.4 µM (active); in assay [10] it was 50 µM (active); in [11], 5.26 µM (active). Besides, the AC50 in assay [16] is 10.1 µM (active); in [17] it was 74.3 µM (active). Also, the outcome in assay [2], in assay [4], in assay [5], in [8], in assay [9] and in [12] was inactive. Moreover, the call in [13], in assay [14], in [15] and in assay [18] was inactive.

As for `O=C(NC(=O)c1cc(F)c(F)cc1Cl)Nc1cc(F)ccc1N1CCC(C(=O)O)CC1`, the call in assay [1], in assay [2], in assay [3], in assay [4], in assay [5] and in assay [6] was inactive. Also, the outcome in assay [8], in [19], in assay [9], in assay [10], in assay [12] and in assay [13] was inactive. The call in [15], in assay [16], in [17] and in assay [18] was inactive. The AC50 in [7] was 25 µM (active); in [11], 21 µM (active); in assay [14], 2.05 µM (active).

On to `Clc1ccc(C(Cl)(Cl)Cl)cc1`, for which the compound was called inactive in assay [1], in [2], in [3], in [4], in assay [5] and in assay [6]. Besides, the result in [7], in assay [8], in [19], in [9], in assay [10] and in assay [11] was inactive. Further, the compound was called inactive in assay [12], in [13], in assay [14], in assay [16], in [17] and in assay [18].

With `N#Cc1ccc(N(CC(N)=O)CC(F)(F)F)cc1C(F)(F)F`, the compound was called inactive in assay [1], in [2], in assay [3], in assay [4], in assay [5] and in assay [6]. The compound was called inactive in assay [8], in assay [9], in assay [10], in assay [12], in [13] and in assay [15]. In addition, the compound was classed as inactive in assay [16], in assay [17] and in [18]. Moreover, the AC50 in assay [7] was 50 µM (active); in assay [11], 9.92 µM (active); in assay [14], 0.353 µM (active).

As for `Cc1ccccc1O`, the call in assay [1], in [2], in [3], in [4], in assay [5] and in [6] was inactive. In addition, the compound was called inactive in assay [7], in assay [8], in assay [19], in [9], in assay [10] and in assay [11]. Further, the outcome in [12], in [13], in assay [14], in assay [16], in assay [17] and in [18] was inactive.

On to `CCC(C)(CC)c1cc(NC(=O)c2c(OC)cccc2OC)on1`, for which the AC50 in assay [1] was 33.8 µM (active); in assay [7], 10.2 µM (active); in assay [11], 1.15 µM (active); in assay [14] it was 83 µM (active); in [15], 6.13 µM (active). The result in [2], in assay [3], in assay [4], in assay [5], in assay [6] and in assay [8] was inactive. Besides, the outcome in [19], in assay [9], in assay [10], in assay [12], in [13] and in assay [16] was inactive. Also, the compound was called inactive in assay [17] and in assay [18].

Take `C=CC(N)=O`: the call in assay [1], in assay [2], in assay [3], in assay [4], in [5] and in [6] was inactive. The compound was called inactive in [7], in assay [8], in [9], in [10], in assay [11] and in assay [12]. Besides, the compound was classed as inactive in [13], in [14], in assay [16], in assay [17] and in assay [18].
